Screening data from PubChem BioAssay.
D1 PAM = Potentiators of Human D1 Dopamine Receptor: qHTS; D(1A) dopamine receptor (Homo sapiens), P21728; HEK293 TREx D1 cells, calcium flux, dopamine EC20 potentiation; potentiation, % at 10 µM; hit rate 0.036% among 360,000; in the data active = potentiation above about 30%; also: 0% is about no effect
Target sequence (P21728 whole entry, looked up): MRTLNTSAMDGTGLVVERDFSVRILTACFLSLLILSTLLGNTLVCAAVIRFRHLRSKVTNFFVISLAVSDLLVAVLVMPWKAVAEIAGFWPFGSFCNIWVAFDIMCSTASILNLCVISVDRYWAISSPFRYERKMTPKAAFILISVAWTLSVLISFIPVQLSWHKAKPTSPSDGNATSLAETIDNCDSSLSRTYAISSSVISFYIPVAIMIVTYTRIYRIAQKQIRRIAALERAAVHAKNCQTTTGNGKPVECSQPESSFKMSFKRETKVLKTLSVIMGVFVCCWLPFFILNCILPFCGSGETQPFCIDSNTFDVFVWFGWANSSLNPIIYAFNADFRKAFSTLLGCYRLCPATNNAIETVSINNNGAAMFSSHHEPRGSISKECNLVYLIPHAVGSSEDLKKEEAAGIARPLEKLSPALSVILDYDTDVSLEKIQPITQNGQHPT
D1 agonist = Allosteric Agonists of the Human D1 Dopamine Receptor: qHTS | D(1A) dopamine receptor (Homo sapiens), P21728 | HEK293 T-REx D1 cells, calcium flux, agonist mode | activation, % at 2 µM | hit rate 1% among 360,000; in the data active = activation above about 30%; also: 0% is about no effect
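Agonism was scored from calcium flux recorded over 180 s (1 read/s) after pintool compound addition, following a 10-cycle baseline. Cells were inducible force-coupled HEK293 TREx D1, plated overnight at 30 C and loaded with no-wash calcium dye.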
DRD3 antagonist = qHTS of D3 Dopamine Receptor Antagonist: qHTS. hit rate 2.5% among 360,000. AID 652054, 2013. max response, negative = inhibition, %. D3R cells, DiscoveRx beta-arrestin luminescence, antagonist mode; active compounds read low; in the data active = max response below about -50%; inconclusive = no clear call, values can overlap the other calls; also: % is scaled to controls: 0 for no effect and ±100 for the full control effect
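Cells expressing the human receptor were seeded at 1500 cells/well, incubated overnight at 37 degrees C in 5% CO2, then exposed to library compounds with dopamine controls for 90 minutes at 37 degrees C before luminescent detection.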
D1 antag = Antagonist of Human D 1 Dopamine Receptor: qHTS | D(1A) dopamine receptor (Homo sapiens), P21728 | HEK293 TREx D1 cells, calcium flux, dopamine EC80; active compounds read low | activity change, negative = inhibition, % at 10 µM | hit rate 3.2% among 360,000; in the data active = activity change below about -30%; also: % is scaled to controls: 0 for no effect and ±100 for the full control effect
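Tetracycline-induced HEK293 Trex D1 cells, force-coupled to calcium, dye-loaded; compounds added and read 180 s, then EC80 dopamine added and calcium flux tracked kinetically another 180 s.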
DRD3 agonist = qHTS of D3 Dopamine Receptor Agonist: qHTS | D(3) dopamine receptor (Homo sapiens), P35462 | D3R DiscoveRx beta-arrestin cells, luminescence, 90 min | max activation, % | hit rate 0.58% among 410,000 | AID 652048, 2013; in the data active = max activation above about 30%; also: 0% is about no effect
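Cells at 1500/well, incubated overnight, then treated with pinned compounds (dopamine as control) for 90 min at 37 degrees C. DiscoveRx reagent added for 30 - 60 minutes at room temperature; luminescence read.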
The depositor's hits bear a star; ? = inconclusive; · = no result given; ! = not confirmed by another sample. Only some compounds are listed: those with a hit (about 6% of all), similar ones and a draw of the others.

SMILES | D1 PAM | D1 agonist | DRD3 antagonist | D1 antag | DRD3 agonist
O=c1cc(CN2CCOCC2)c2ccccc2o1 | · | · | 21 | · | 43*
CCOC(=O)CN=C1CC(C)(C)CC2=C1Sc1ncnc(N(C)C)c1N2 | -16 | 7 | 2 | -42* | 4
CC(Sc1nnc(C2CC2)n1N)C(=O)NC1CCCCC1C (stereo unspecified) | -5 | 3 | 3 | -3 | -6
CCc1ccc(CN2CCC(CO)(CC3CCCCO3)CC2)o1 (stereo unspecified) | -6 | 4 | ? | -38* | -30
Cc1cccc2nc(-c3ccccn3)c(Nc3ccccc3)n12 | 2 | 0 | · | -3 | -29
CCC(CC)C(=O)Nc1nnc(SCc2cc(=O)n3cccc(C)c3n2)s1 | 7 | 2 | · | 5 | 62*
CCOC(=O)c1nnn(-c2nonc2N)c1-c1ccccc1 | -5 | 9 | -4 | -44* | 3
COc1ccc(CCNC(=O)CCS(=O)(=O)c2cc(Br)cc3c2N(C(C)=O)CC3)cc1OC | 1 | -2 | · | 3 | -2
CCN(CC)c1nc2ccccc2nc1C(=O)Nc1ccc(C(C)=O)cc1 | -2 | 2 | · | 15 | 1
COC(=O)c1c(N)nc(C)n1-c1ccc(OC)cc1 | 41* | 4 | -15 | -14 | -1
Cc1cccc(Cn2c(C)nc3ccc([N+](=O)[O-])cc3c2=O)c1 | -3 | 10 | -10 | -33* | 1
O=C1C=CC(=O)N1c1ccc2c(c1)C(NC(=O)C(F)(F)F)c1ccccc1-2 (stereo unspecified) | · | · | -62* | · | -26
CCCCn1nnnc1C(c1ccccc1)N1CCN(c2ccccn2)CC1 (stereo unspecified) | · | · | -19 | · | -4
CCOCCCNCc1cc(Cl)ccc1OCC | 5 | 2 | 0 | 10 | -4
O=S(=O)(NCc1ccccc1)c1ccc(-n2cccn2)cc1 | -10 | 18 | -5 | -27 | -3
Cc1ccc(C2/C(=C(\O)c3c(C)nc4ccccn34)C(=O)C(=O)N2CCN(C)C)o1 (stereo unspecified) | 3 | 1 | 11 | -1 | 43*
CCCCCCCCCCCCCCCC[N+](C)(C)Cc1ccccc1 | · | · | · | · | -11
Cc1ccccc1OCC(=O)OCC(=O)N1CCCc2ccccc21 | -5 | 3 | -1 | 30 | 15
CN(C)/C=N/c1sc2c(c1C#N)CC(C)(C)NC2(C)C | -27 | 2 | 43 | -45* | -3
N#CC1CC(c2ccccc2)Nc2cc(Cl)ccc2N1 (stereo unspecified) | -5 | 18 | -4 | -90* | 2
CC(C)c1ccccc1OCCCCN1CCCCC1 | · | · | -103* | · | -22
OC(C1=CC(=Cc2ccncc2)c2ccccc21)c1ccncc1 (stereo unspecified) | · | · | 2 | · | 9
CCc1ccccc1N(C(=O)c1ccco1)C(C(=O)NC1CCCC1)c1cccnc1 (stereo unspecified) | · | 14 | -14 | 2 | -13
COC(=O)c1cc(=O)n(Cc2ccc(F)cc2)c(=Nc2ccccc2)s1 | -2 | 6 | -17 | 3 | -15
Cc1ccc(Cl)cc1N1CCN(CCCNC(=O)Cn2ncc3c([nH]c4ccccc43)c2=O)CC1 | -2 | 1 | · | -13 | -19
SMILES | D1 PAM | D1 agonist | DRD3 antagonist | D1 antag | DRD3 agonist
CC(C)Oc1ccc(C(=O)NC2CCCCC2)cc1 | -3 | -1 | 3 | -2 | 3
Cc1oc2cc3oc(=O)c(CCC(=O)N(C)CC(=O)O)c(C)c3cc2c1C | -2 | 2 | -67* | 3 | 3
Cc1ccc(NC(=O)CSCC(=O)Nc2cccc(S(=O)(=O)N3CCCCCC3)c2)cc1 | -2 | 0 | -27 | 6 | 0
Cc1nn(C)cc1/C=N/NC(=O)c1ccco1 | 1 | 3 | 4 | -12 | -2
C=C(CN(C)C)C(=O)c1cc(C)ccc1C | · | · | -88* | · | -18
CC1=C(C(=O)OCc2ccc(C)cc2)C(c2ccccc2F)CC(=O)N1 (stereo unspecified) | -4 | 23 | · | -6 | 3
CCC(NC(=S)NC1CCCCC1)c1ccc(C)cc1 (stereo unspecified) | 0 | 13 | · | -59* | ·
COc1ccc(C(CCN2CCCC2)c2c(OC)cc(OC)c3c(-c4ccccc4)cc(=O)oc23)cc1 (stereo unspecified) | -11 | 14 | 12 | -8 | -16
CCn1c2c(c(=O)n3ncc(C(=O)Nc4cccc(Cl)c4C)c13)CN(Cc1ccc(OC)cc1)CC2 | 0 | 3 | · | 11 | -20
O=C(N/N=C/c1cc2c3c(c1O)CCCN3CCC2)c1ccccc1O | -6 | 31* | 6 | -13 | -8
O=C(CCN1C(=O)/C(=C/c2cccs2)SC1=S)Nc1ccc(C(=O)O)cc1 | -4 | 4 | 0 | -24 | 1
CCOC(=O)Cc1c(C)nc(N)[nH]c1=O | -2 | 3 | -18 | -31* | -6
CC(C)CCN(CCC(C)C)CC(O)Cn1c2ccccc2c(=O)c2ccccc21 (stereo unspecified) | 10 | 3 | -5 | 32 | -3
COc1ccc(C)cc1N1C(=N)/C(=C2/Nc3ccccc3S2)C(c2ccccc2)C1=O (stereo unspecified) | -5 | 0 | -4 | -15 | -6
CCCCNC(=O)c1onc(CSc2ccc(C)c(C)c2)c1C(=O)O | -1 | 1 | -3 | -32* | -4
CCn1cc(C(=O)NCCCN2CCCC(C)C2)c(=O)c2cc(S(=O)(=O)N(C)C3CCCCC3)ccc21 (stereo unspecified) | 7 | 0 | 9 | -79*! | -6
COc1ccc(-c2nnn(CC(=O)N(c3cccc(O)c3)C(C)C(=O)NC3CCCC3)n2)cc1OC (stereo unspecified) | -8 | 1 | 28 | -32* | 9
Cc1ccc(Cn2c(=O)n(Cc3ccccc3Cl)c(=O)c3cccnc32)cc1 | -6 | 2 | · | 13 | 4
Cc1cc(C(=O)NCCCn2ccnc2)sc1-c1ccccc1 | -8 | 1 | -70* | -7 | -58
COc1cc(/C=C/c2ccc3cccc(O)c3n2)cc(Br)c1OC | 2 | 2 | -55* | -16 | -18
CCOc1cc(CNCCO)cc(Br)c1OCc1cccs1 | -2 | 34* | -14 | 0 | -4
CCCc1cc(=O)oc2cc(C)cc(OCC(=O)N3CCC(C(=O)O)CC3)c12 | -3 | 1 | -12 | -64* | 26
CCCn1c(/C=C/c2ccccc2)nc2ccccc21 | -7 | 1 | 22 | -35*! | 31*!
CN(C)c1cc(NC(=O)CNC(C)(C)C)c(O)c2c1C[C@H]1C[C@H]3[C@H](N(C)C)C(=O)C(C(N)=O)=C(O)[C@@]3(O)C(=O)C1=C2O | · | · | · | · | 8
O=C1NN(c2ccccc2)C(=O)/C1=C\c1coc2ccc(O)cc2c1=O | -7 | 1 | -24 | -70* | -3
COc1ccc(/C=C(\C#N)c2nc3ccccc3[nH]2)cc1O | 0 | 2 | 1 | -7 | 2
COc1ccc(C(NC(=O)C2CCN(CCCOc3ccccc3)CC2)c2ccccn2)cc1 (stereo unspecified) | · | · | -110* | · | -24
